Measurements: the GenesisPotency data set
The campaign covered roughly 290,000 compounds. About 3,000 (1%) were called active. Cut-off read from the data, not from the text of the source: active = inhibition mostly above about 36% (no sharp cut-off); inactive = mostly below about 34%. Only a selection was taken, and actives are over-represented in it overall.

The compounds below were run against T1, Nucleotide-binding oligomerization domain-containing protein 1, Homo sapiens (UniProt Q9Y239) (assay: NOD1 signaling inhibitors, primary screen, cell-based, luminescence, uHTS (AID 1578)).
T1 sequence (whole entry): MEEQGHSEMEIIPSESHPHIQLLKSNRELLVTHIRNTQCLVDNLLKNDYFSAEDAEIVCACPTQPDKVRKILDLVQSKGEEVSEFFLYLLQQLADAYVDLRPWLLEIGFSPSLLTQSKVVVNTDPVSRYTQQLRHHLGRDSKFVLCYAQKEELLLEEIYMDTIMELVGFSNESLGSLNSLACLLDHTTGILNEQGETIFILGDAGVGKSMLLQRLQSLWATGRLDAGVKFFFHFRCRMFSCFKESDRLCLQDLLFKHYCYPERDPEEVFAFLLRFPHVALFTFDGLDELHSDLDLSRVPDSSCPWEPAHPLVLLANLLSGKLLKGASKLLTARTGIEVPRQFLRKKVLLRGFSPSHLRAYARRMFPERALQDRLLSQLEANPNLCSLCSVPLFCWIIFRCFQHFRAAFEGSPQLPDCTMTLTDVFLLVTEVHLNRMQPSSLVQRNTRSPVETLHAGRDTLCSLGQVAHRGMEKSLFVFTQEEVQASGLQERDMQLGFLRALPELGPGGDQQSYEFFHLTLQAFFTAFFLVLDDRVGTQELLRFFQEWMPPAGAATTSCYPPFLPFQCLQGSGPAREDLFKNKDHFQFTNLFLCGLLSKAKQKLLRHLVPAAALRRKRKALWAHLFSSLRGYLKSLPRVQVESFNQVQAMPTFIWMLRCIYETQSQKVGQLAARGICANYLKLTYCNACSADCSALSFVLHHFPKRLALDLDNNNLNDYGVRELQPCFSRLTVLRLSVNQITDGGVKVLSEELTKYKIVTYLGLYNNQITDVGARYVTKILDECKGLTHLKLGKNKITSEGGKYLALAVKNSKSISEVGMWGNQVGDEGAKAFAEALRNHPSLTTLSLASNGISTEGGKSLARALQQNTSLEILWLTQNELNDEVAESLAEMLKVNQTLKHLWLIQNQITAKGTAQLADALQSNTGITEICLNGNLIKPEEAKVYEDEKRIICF

Row | Compound | outcome
1 | Cc1cc(Nc2nc3ccccc3nc2Cl)n(-c2ccc([N+](=O)[O-])cc2)n1 | active
2 | COC(=O)c1ccc(Nc2c([N+](=O)[O-])c(=O)oc3ccccc23)cc1 | active
3 | COc1ccc(Oc2ccccc2/C=N/O)cc1 | active
4 | N#C/C(=C(/O)COc1ccc(Cl)cc1)c1nc2ccccc2s1 | active
5 | O=C(Nc1nc(-c2cc(F)ccc2F)cs1)c1ccccn1 | active
6 | COc1ccc(-c2csc3ncnc(NCCCO)c23)cc1 | active
7 | CCCC1/C(=N/O)CC(c2ccccc2)NC1c1ccccc1 (configuration not stated) | active
8 | CC(=O)c1cccc(Nc2ncnc3ccc(Br)cc23)c1 | active
9 | Brc1ccc2ncnc(Nc3cccc4ccccc34)c2c1 | active
10 | CNc1nc(-c2ccc3c(c2)CCN3S(=O)(=O)c2ccccc2)c(C)s1 | active
11 | CC(=O)n1c(Cl)c(NC(=O)CCl)c2ccccc21 | active
12 | COc1ccc(-c2cnc(N)nc2-c2ccc(OC)cc2O)cc1 | active
13 | O=C(NCc1cccnc1)/C(=C/c1ccc(-c2cccc(Cl)c2)o1)S(=O)(=O)c1ccccc1 | active
14 | NS(=O)(=O)c1ccc(Sc2nc3ccccc3s2)c([N+](=O)[O-])c1 | active
15 | CCn1c(=O)c2c(cnn2C)c2ccccc21 | active
16 | c1csc(CCNc2ncnc3sc4c(c23)CCC4)c1 | active
17 | C/C(=N\NC(=O)c1ccccc1Cl)c1ccccn1 | active
18 | N#C/C(=C(/O)COC(=O)COc1ccc(Cl)cc1)c1nc2ccccc2[nH]1 | active
19 | COc1cccc(Nc2nc(NCCO)c3ccccc3n2)c1.Cl | active
20 | Cc1sc2ncnc(Sc3nnnn3-c3ccc(Cl)cc3)c2c1C | active
21 | O=c1c2cc(Cl)ccc2nc(-c2ccc(Cl)c(Cl)c2)n1O | active
22 | O=c1c2cc(Br)ccc2nc(-c2cccc(C(F)(F)F)c2)n1O | active
23 | Cn1cc([N+](=O)[O-])c(C(=O)Nc2nc(-c3ccc(Cl)cc3)cs2)n1 | active
24 | C/C(=N\NC(=O)c1ccc(F)cc1)c1ccccn1 | active

Row | Compound | outcome
25 | CC(C)NC(=O)c1sc(=S)n2c1[nH]c(=O)c1ccc(C(=O)NCCc3ccc(Cl)cc3)cc12 | active
26 | COc1ccc(-c2nn(-c3ccccc3)cc2/C=N/NC(=O)c2ccc(Br)o2)cc1 | active
27 | Cc1ccc(Cl)cc1N1CCN(C(=O)CSc2nnc3n2C(C)(C)Cc2ccccc2-3)CC1 | active
28 | Cc1cnc(NC(=O)C2CC(=O)N(c3cccc(Cl)c3)C2)s1 (configuration not stated) | active
29 | COc1ccc(C(=O)Nc2ccc(-c3ccc(C)o3)cc2)cc1S(=O)(=O)N1CCOCC1 | active
30 | O=C(CSc1nnnn1C1CC2CCC1C2)Nc1ccnc2ccccc12 (configuration not stated) | active
31 | O=C(NCCc1ccccc1F)c1ccc2c(c1)OCCO2 | active
32 | CCOc1cc(S(=O)(=O)NCc2ccncc2)ccc1Cl | active
33 | COc1cc(/C=C/c2ccc3cccc(O)c3n2)ccc1O | active
34 | COc1ccc2cc3c(N)nn(C(=O)c4cccc([N+](=O)[O-])c4)c3nc2c1 | active
35 | Cn1cc(C(=O)CCl)c2ccccc21 | active
36 | Cc1nnc(N2CCCC(C(=O)Nc3cc(F)ccc3F)C2)c2nn(-c3ccccc3)c(C)c12 (configuration not stated) | active
37 | Cc1ccc(Sc2c(C=O)c3ccccc3n2C)cc1 | active
38 | O=C(NC(=S)N(CCCCO)C1CCCCC1)c1sc2ccccc2c1Cl | active
39 | Cc1ccc(S(=O)(=O)Nc2cccc3cccnc23)cc1 | active
40 | O=C(COc1ccc(Br)cc1Cl)NC(=S)N1CCc2ccccc21 | active
41 | Cc1ccc(S(=O)(=O)Nc2nc3ccccc3nc2Nc2cccc(S(=O)(=O)N3CCCC3)c2)cc1 | active
42 | Cc1cccc(C)c1OCC(=O)OC/C(O)=C(\C#N)c1nc2ccccc2[nH]1 | active
43 | O=C(NC1CCCC1)c1sc(=S)n2c1[nH]c(=O)c1ccccc12 | active
44 | CSCc1nnc(NC(=O)c2ccc(S(=O)(=O)N(CC(C)C)CC(C)C)cc2)o1 | active
45 | Cn1ncc2c(N3CCN(c4ccc(Cl)c(Cl)c4)CC3)ncnc21 | active
46 | O=C(CCl)N1c2ccccc2OCC1c1ccccc1 (configuration not stated) | active
47 | O=C(Nc1nnc(-c2ccc3c(c2)CCCC3)o1)c1ccccc1 | active
48 | CC(C)N1C(=O)/C(=C/c2nc3ccccc3c(=O)n2-c2ccccc2)c2ccccc21 | active

Row | Compound | outcome
49 | CCN(CC)S(=O)(=O)c1ccc(C(=O)Nc2ccc(Cc3ccncc3)cc2)cc1 | active
50 | COc1ccc(C(=O)CN2C(=O)c3ccccc3S2(=O)=O)cc1 | active
51 | O=[N+]([O-])c1nn(-c2ccc3c(c2)OCCO3)n(O)c1=Nc1ccccc1 | active
52 | CC(C)c1noc2ncc(C(=O)c3cc(Cl)cc(Cl)c3O)cc12 | active
53 | N#Cc1cccc(NC(=O)COC(=O)c2ccccc2C(=O)c2ccc(Cl)c([N+](=O)[O-])c2)c1 | active
54 | CCCn1c(SCC(=O)Nc2nc3c(s2)CCCC3)nc2c1c(=O)n(C)c(=O)n2C | active
55 | C/C(=N\NC(=O)C1COc2ccccc2O1)c1ccccn1 (configuration not stated) | active
56 | Cn1cc([N+](=O)[O-])c(C(=O)Nc2cc(Oc3ccccc3)cc([N+](=O)[O-])c2)n1 | active
57 | CCOc1ccc2nc(NC(=O)c3ccccn3)sc2c1 | active
58 | CCCc1nc2c(=O)n(C)c(=O)nc-2n(C)n1 | active
59 | CC(=O)c1c(C)[nH]c(C(=O)OCC(=O)Nc2ccc(C)cc2[N+](=O)[O-])c1C | active
60 | CC1CCCCN1c1ncnc(N)c1[N+](=O)[O-] (configuration not stated) | active
61 | CC(Nc1ncnc2ccccc12)c1ccccc1 (configuration not stated) | active
62 | COc1ccc(Nc2ncnc3ccc(Br)cc23)cc1OC | active
63 | COc1ccc(CCNc2ncnc3sc(C)cc23)cc1OC.Cl | active
64 | Br.CCCCCCCCCCn1c2c(c(=N)c3c1CCC3)CCC2 | active
65 | CC(C)(C)OC(=O)NCC(=O)Oc1cc2oc(=O)cc(-c3ccccc3)c2cc1Cl | active
66 | O=C(Nc1ccc(Cl)cn1)C1CCN(c2ncnc3c2nc2n3CCCCC2)CC1 | active
67 | COc1ccc(-c2csc(NC(=O)c3ccccc3NS(=O)(=O)c3ccc(F)c(F)c3)n2)cc1 | active
68 | Cc1ccc2c(C(=O)CCl)c(C)[nH]c2c1 | active
69 | CC(C)n1c(CN(C)Cc2ccccc2)nc2c1c(=O)n(C)c(=O)n2C | active
70 | COc1ccccc1NS(=O)(=O)c1cccc(NC(=O)c2sc3ccccc3c2Cl)c1 | active
71 | O=C(Nc1ccc(C(F)(F)F)cc1)C1CCN(S(=O)(=O)c2ccc(N3CCCC3=O)cc2)CC1 | active
72 | O=C(Nc1nc2ccccc2n1CCOc1ccc(Cl)cc1)c1ccco1 | active
